The source of these data is PubChem BioAssay (EPA / NIEHS).

Inconclusive results are not listed. Calls of active or inactive are those of the source. The calls were made as follows, unless noted: active = hit-call score of the fitted dose curve at least 0.9, where 1 is the maximum; inactive = score below 0.9.

A short description of assay [1]: ATG_M_06_TRANS: Attagene TRANS-FACTORIAL HepG2 Assay for M06 Transcription Factor (Internal Marker) (AID 2282983; active = hit-call score of the fitted dose curve at least 0.9, where 1 is the maximum). The following applies: HepG2 Attagene TRANS M06 internal marker reporter. The essentials: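 Measured by capillary electrophoresis of fluorescently labelled RT-PCR products, this endpoint reflects reporter mRNA in HepG2 cells harbouring exogenous NR-GAL4 reporter constructs after 24 h exposure, with DMSO as baseline.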

Assay [2] is described as follows: ATG_M_32_TRANS: Attagene TRANS-FACTORIAL HepG2 Assay for M32 Transcription Factor (Internal Marker) (AID 2282984; active = hit-call score of the fitted dose curve at least 0.9, where 1 is the maximum;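 also: transcript level of a background control reporter unit measured by RT-PCR and capillary electrophoresis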). The note with it: HepG2 Attagene TRANS M32 internal marker reporter. The essentials: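 Measures reporter mRNA induction in human HepG2 liver cells after 24 h chemical treatment. Transcripts from transiently transfected GAL4-UAS reporter units are amplified, fluorescently labelled and sized by capillary electrophoresis; gain of signal relative to DMSO.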

The target in assay [3] is Nuclear receptor subfamily 4 group A member 2 (Homo sapiens) (UniProt P43354). The experiment in a line: ATG_NURR1_TRANS: Attagene TRANS-FACTORIAL HepG2 Assay for human Nuclear Receptor Related Protein 1 (NURR1) (AID 2282985; active = hit-call score of the fitted dose curve at least 0.9, where 1 is the maximum). The note with it: HepG2 Attagene TRANS reporter, mRNA readout. The essentials:
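Transient transfection of HepG2, human liver cells, with multiple GAL4-UAS reporter transcription units. Cells dosed 24 h, RNA isolated, reverse-transcribed, PCR-amplified, FAM-labelled, HpaI-digested, sized by capillary electrophoresis. DMSO served as negative control.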

Assay [4] concerns the target Transcriptional activator Myb (Homo sapiens) (UniProt P10242). The experiment in a line: ATG_Myb_CIS: Attagene CIS-FACTORIAL HepG2 Assay for human Myeloblastosis (Myb) Proto-Oncogene Transcription Factor (AID 2282986). The note with it: HepG2 Attagene CIS-FACTORIAL Myb reporter transcription; actives raise or lower the signal. The method in brief:
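Reporter mRNA is quantified by RT-PCR and capillary electrophoresis 24 h after dosing HepG2 cells transfected with cis-regulated reporter units, which track endogenous transcription factor activity. Gain and loss of signal are fitted versus DMSO baseline.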

For assay [5], the target named is Nuclear respiratory factor 1 (Homo sapiens) (UniProt Q16656). The experiment in a line: ATG_NRF1_CIS: Attagene CIS-FACTORIAL HepG2 Assay for human Nuclear Respiratory Factor 1 (NRF1) Orphan Gene (AID 2282987). The note with it: HepG2 NRF1 cis-element reporter, Attagene multiplex; actives raise or lower the signal. The method in brief:
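Endogenous NRF1-driven reporter transcription in transfected HepG2 cells after 24 h treatment. Readout: RT-PCR products, 6-FAM labelled and resolved by capillary electrophoresis; changes fitted both directions relative to DMSO.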

The nature of assay [6]: ATG_NFI_CIS: Attagene CIS-FACTORIAL HepG2 Assay for human Nuclear Factor I (NFI) (AID 2282989). The note with it: HepG2 cis-regulatory reporter, NFI response element transcription; actives raise or lower the signal. The essentials: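 Transfected HepG2 liver cells, exposed 24 h, supplied total RNA for oligo(dT) reverse transcription and reporter-specific PCR. Labelled, HpaI-cut fragments were sized by capillary electrophoresis; DMSO set the baseline for bidirectional fitting.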

Assay [7] addresses Myc proto-oncogene protein (Homo sapiens) (UniProt P01106). The experiment in a line: ATG_Myc_CIS: Attagene CIS-FACTORIAL HepG2 Assay for human Myelocytomatosis (Myc) Proto-Oncogene Transcription Factor (AID 2282990). The following applies: HepG2, Attagene cis-reporter transcription factor activity; actives raise or lower the signal. The method in brief: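 After 24 h chemical treatment of HepG2 cells carrying multiplexed cis-regulated reporter constructs, reporter transcripts quantified by RT-PCR and capillary electrophoresis of fluorescent fragments. Gain or loss fitted against DMSO baseline.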

Assay [8] is described as follows: ATG_NF_kB_CIS: Attagene CIS-FACTORIAL HepG2 Assay for human Nuclear Factor Kappa B (NF-kB) (AID 2282991). The following applies: HepG2 Attagene cis-factorial NF-kB reporter mRNA; actives raise or lower the signal. The method in brief:
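Readout is reporter transcript level, gain or loss versus DMSO, measured 24 h post-dose via RT-PCR, fluorescent labelling and capillary electrophoresis. Human HepG2 liver cells carried transiently transfected CIS reporter constructs reflecting endogenous factors.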

Assay [9] in a line: ATG_Oct_MLP_CIS: Attagene CIS-FACTORIAL HepG2 Assay for human Octamer-Binding Transcription Factor (Oct) (AID 2282993). The following applies: HepG2 Attagene cis-factorial Oct reporter, mRNA; actives raise or lower the signal. The method in brief:
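Using HepG2 cells bearing transfected cis-reporter constructs, mRNA induction was read after 24 h by fluorescent RT-PCR and capillary electrophoresis, with DMSO defining baseline for gain- or loss-of-signal fits.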

Assay [10] has as its target Cellular tumor antigen p53 (Homo sapiens) (UniProt P04637). Description: ATG_p53_CIS: Attagene CIS-FACTORIAL HepG2 Assay for human p53 Transcription Factor (AID 2282994). The note with it: HepG2 p53 cis-element reporter, Attagene mRNA; actives raise or lower the signal. The method in brief:
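Multiplexed reporter mRNA assay in human HepG2 liver cells; cis-regulated units report endogenous factor activity. Values come from bidirectional curve fitting against DMSO negative control after 24 h treatment.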

Assay [11] in a line: BSK_3C_TissueFactor: BioMAP Diversity Plus: 3C Assay for Tissue Factor Biomarker Activity (AID 2282997). The note with it: BioMAP 3C HUVEC, tissue factor biomarker readout; actives raise or lower the signal. The method in brief:
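Values derive from bidirectional curve fitting against DMSO of Tissue Factor ELISA signals, taken 24 h after dosing primary human umbilical vein endothelial cells.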

Assay [12] in a line: BSK_3C_uPAR: BioMAP Diversity Plus: 3C Assay for Urokinase-type plasminogen activator receptor (uPAR) Biomarker Activity (AID 2282998). The note with it: BioMAP 3C HUVEC, uPAR biomarker ELISA; actives raise or lower the signal. The method in brief:
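In this endothelial cell-based assay, human umbilical vein primary cells were treated with chemicals and harvested at 24 h. uPAR was quantified using ELISA, with gains or losses fitted relative to DMSO controls.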
(An ELISA detects its analyte on a solid surface through an enzyme-linked reagent.)

Assay [13] can be described thus: BSK_3C_VCAM1: BioMAP Diversity Plus: 3C Assay for Vascular cell adhesion molecule 1 (VCAM1) Biomarker Activity (AID 2282999). The following applies: BioMAP 3C HUVEC, VCAM1 ELISA, cytokine-stimulated; actives raise or lower the signal. The method in brief:
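Endothelial cells from human umbilical vein are treated with test chemical. At 24 h, VCAM-1 is measured by ELISA, and responses in either direction are fitted relative to DMSO.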

Assay [14] is described as follows: BSK_4H_Eotaxin3: BioMAP Diversity Plus: 4H Assay for Eotaxin 3 Biomarker Activity (AID 2283000).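 As to outcome: CCL26 protein level quantified by ELISA in parallel with SRB cytotoxicity check.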 The following applies: primary human endothelial cells (HUVEC); actives raise or lower the signal. The essentials:
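Endothelial primary cells (human umbilical vein) exposed to compound for 24 h. ELISA detection of Eotaxin-3.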

Read-out in assay [15]: Intercellular Adhesion Molecule 1 (ICAM1), ICAM1 (gene 3383)
The experiment in a line: BSK_3C_ICAM1: BioMAP Diversity Plus: 3C Assay for Intercellular Adhesion Molecule 1 (ICAM1) Biomarker Activity (AID 2283003). The note with it: primary human endothelial cells (HUVEC); actives raise or lower the signal. The essentials: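 ICAM-1 levels measured by ELISA after HUVEC cultures in the 3C system had been dosed for 24 h. Gain or loss of signal relative to DMSO was fitted in both directions.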

A short description of assay [16]: ATG_NRF2_ARE_CIS: Attagene CIS-FACTORIAL HepG2 Assay for human Nuclear Factor Erythroid 2 Related Factor 2 (NFR2) response to Antioxidant Response Elements (ARE) (AID 2282992).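 As to AC50: reporter mRNA level measured by RT-PCR and capillary electrophoresis fluorescence.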 The following applies: HepG2 Attagene ARE/NRF2 reporter, transcription factor activity; actives raise or lower the signal. The essentials:
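Multiplexed reporter mRNA profiling in HepG2 after a 24 h chemical exposure. Curves fitted in both directions relative to DMSO negative control.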

The target of assay [17] is human Peroxisome Proliferator-activated Receptor delta (PPARd), PPARD (gene 5467) (UniProt Q03181). Description: ATG_PPARd_TRANS: Attagene TRANS-FACTORIAL HepG2 Assay for human Peroxisome Proliferator-activated Receptor delta (PPARd) (AID 2283002; active = hit-call score of the fitted dose curve at least 0.9, where 1 is the maximum). The method in brief: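 Read-out is induced reporter mRNA, quantified by RT-PCR with fluorescent labelling and capillary electrophoresis after 24 h dosing. Cells are HepG2 transiently carrying multiple GAL4-UAS reporter units driven by exogenous NR-GAL4 chimeras; DMSO serves as baseline.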
Sequence of human Peroxisome Proliferator-activated Receptor delta (PPARd), PPARD (gene 5467) (Q03181 whole entry, looked up, the tested form may be a part): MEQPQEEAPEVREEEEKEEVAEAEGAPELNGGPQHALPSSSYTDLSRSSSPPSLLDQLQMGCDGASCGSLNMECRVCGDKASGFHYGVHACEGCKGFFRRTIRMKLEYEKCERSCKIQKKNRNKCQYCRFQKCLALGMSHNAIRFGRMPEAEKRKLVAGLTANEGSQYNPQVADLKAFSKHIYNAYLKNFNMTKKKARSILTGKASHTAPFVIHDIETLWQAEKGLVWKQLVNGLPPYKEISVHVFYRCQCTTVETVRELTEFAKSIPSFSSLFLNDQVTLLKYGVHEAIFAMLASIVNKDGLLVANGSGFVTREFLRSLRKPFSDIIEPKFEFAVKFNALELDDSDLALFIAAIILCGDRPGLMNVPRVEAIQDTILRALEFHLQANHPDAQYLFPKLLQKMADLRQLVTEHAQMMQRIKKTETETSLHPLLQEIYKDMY

Assay [18] has as its target human Peroxisome Proliferator-activated Receptor alpha (PPARa), PPARA (gene 5465) (UniProt Q07869). The experiment in a line: ATG_PPARa_TRANS: Attagene TRANS-FACTORIAL HepG2 Assay for human Peroxisome Proliferator-activated Receptor alpha (PPARa) (AID 2283001; active = hit-call score of the fitted dose curve at least 0.9, where 1 is the maximum;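 as to AC50: potency for gain of reporter signal over DMSO so agonist or activator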). The method in brief:
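Read-out is fluorescence of reporter cDNA fragments resolved by capillary electrophoresis after RT-PCR. Human HepG2 liver cells carried transfected PPARa-Gal4 chimera and GAL4-UAS reporter units, treated 24 h; activity scored as increase over DMSO.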

Assay [19] deals with Hepatocyte nuclear factor 4-alpha (Homo sapiens) (UniProt P41235). Description: ATG_HNF4a_TRANS: Attagene TRANS-FACTORIAL HepG2 Assay for human Hepatocyte Nuclear Factor 4 alpha (HNF4a) (AID 2282982; active = hit-call score of the fitted dose curve at least 0.9, where 1 is the maximum). The note with it: HepG2 HNF4a transactivation reporter, mRNA readout. The essentials: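 Readout is fluorescent reporter-transcript fragments resolved by capillary electrophoresis after RT-PCR from HepG2 cells dosed for 24 h. Cells carried transfected GAL4-UAS reporter constructs measuring exogenous NR-GAL4 chimera activity; DMSO served as baseline.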
Sequence of Hepatocyte nuclear factor 4-alpha (Homo sapiens) (P41235 whole entry, looked up, the tested form may be a part): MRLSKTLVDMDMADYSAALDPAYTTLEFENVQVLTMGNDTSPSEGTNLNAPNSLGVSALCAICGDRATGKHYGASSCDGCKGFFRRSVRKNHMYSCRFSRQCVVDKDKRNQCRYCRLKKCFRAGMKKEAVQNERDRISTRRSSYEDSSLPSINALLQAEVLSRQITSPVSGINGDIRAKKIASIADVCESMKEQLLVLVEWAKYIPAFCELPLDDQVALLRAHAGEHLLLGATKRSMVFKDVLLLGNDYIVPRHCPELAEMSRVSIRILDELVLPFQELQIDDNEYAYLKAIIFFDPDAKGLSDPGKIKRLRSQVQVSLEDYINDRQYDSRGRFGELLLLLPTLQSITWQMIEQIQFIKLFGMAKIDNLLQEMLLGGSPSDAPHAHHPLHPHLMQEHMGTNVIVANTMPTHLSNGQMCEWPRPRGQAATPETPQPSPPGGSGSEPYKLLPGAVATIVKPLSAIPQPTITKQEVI

Sequence of Transcriptional activator Myb (Homo sapiens) (P10242 whole entry, looked up): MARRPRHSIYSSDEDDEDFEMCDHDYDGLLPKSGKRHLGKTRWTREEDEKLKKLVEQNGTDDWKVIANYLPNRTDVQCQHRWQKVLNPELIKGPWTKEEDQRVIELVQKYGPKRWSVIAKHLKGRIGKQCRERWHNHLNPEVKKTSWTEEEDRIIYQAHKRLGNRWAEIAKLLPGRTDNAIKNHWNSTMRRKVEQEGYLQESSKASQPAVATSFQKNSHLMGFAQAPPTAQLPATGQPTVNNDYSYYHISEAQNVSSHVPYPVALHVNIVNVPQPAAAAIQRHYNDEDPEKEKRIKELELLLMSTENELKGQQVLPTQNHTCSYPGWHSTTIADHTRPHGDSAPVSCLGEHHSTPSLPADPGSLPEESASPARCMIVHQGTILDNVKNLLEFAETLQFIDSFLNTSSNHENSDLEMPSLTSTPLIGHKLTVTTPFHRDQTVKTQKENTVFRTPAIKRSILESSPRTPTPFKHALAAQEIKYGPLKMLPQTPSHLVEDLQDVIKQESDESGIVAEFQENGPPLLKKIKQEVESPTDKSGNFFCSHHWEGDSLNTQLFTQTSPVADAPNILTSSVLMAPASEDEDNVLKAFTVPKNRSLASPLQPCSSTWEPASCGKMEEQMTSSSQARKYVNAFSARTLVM
Sequence of Myc proto-oncogene protein (Homo sapiens) (P01106 whole entry, looked up, the tested form may be a part): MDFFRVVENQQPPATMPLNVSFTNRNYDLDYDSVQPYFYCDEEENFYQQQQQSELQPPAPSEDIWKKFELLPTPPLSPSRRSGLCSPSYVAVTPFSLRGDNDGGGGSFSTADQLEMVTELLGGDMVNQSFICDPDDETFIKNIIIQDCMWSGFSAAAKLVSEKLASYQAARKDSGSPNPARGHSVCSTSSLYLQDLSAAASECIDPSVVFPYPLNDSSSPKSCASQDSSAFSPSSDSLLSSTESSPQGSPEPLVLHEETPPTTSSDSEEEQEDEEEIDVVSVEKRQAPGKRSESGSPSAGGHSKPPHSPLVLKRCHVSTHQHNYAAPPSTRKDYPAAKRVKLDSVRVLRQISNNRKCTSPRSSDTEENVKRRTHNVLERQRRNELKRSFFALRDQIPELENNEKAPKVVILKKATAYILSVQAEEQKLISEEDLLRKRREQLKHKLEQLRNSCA
Sequence of Cellular tumor antigen p53 (Homo sapiens) (P04637 whole entry, looked up): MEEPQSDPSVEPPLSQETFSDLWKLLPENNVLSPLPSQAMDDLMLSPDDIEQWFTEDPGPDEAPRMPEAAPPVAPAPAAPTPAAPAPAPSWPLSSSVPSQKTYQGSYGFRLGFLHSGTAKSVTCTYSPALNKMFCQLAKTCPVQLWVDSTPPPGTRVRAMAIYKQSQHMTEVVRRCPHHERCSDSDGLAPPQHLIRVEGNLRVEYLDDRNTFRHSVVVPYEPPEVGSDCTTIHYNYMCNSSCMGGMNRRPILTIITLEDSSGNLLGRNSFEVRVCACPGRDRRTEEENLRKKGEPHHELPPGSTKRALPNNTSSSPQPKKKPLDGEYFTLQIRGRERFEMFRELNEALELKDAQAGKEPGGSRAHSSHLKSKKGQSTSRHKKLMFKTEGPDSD
Sequence of Nuclear receptor subfamily 4 group A member 2 (Homo sapiens) (P43354 whole entry, looked up, the tested form may be a part): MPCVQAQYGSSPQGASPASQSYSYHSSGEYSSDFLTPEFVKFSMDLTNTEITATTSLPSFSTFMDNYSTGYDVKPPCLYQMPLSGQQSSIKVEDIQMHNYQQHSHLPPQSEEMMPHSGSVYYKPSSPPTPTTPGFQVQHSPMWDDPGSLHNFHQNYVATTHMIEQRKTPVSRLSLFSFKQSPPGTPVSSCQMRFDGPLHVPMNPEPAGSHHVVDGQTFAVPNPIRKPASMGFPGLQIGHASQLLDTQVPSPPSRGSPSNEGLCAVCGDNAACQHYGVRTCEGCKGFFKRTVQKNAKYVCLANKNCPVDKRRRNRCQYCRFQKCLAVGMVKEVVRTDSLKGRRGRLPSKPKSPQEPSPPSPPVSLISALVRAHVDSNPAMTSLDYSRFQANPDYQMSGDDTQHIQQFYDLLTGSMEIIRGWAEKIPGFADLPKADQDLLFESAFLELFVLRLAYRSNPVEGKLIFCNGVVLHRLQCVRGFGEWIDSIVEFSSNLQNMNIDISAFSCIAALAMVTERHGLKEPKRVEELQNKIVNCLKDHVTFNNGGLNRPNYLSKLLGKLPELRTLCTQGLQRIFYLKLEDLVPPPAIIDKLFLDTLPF
Sequence of Nuclear respiratory factor 1 (Homo sapiens) (Q16656 whole entry, looked up): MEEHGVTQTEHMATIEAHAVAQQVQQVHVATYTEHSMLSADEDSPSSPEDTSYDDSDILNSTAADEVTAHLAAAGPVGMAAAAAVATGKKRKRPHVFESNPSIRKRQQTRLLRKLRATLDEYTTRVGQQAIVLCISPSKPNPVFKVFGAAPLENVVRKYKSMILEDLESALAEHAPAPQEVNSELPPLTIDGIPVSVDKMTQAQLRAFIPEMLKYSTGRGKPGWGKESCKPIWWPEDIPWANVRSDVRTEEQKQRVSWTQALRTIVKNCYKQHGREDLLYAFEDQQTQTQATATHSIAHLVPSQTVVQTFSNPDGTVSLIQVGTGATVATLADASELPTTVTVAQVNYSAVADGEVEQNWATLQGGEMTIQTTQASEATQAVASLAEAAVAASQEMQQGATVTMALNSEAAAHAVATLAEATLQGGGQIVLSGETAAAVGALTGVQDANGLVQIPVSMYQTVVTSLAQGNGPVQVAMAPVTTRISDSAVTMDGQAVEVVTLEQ
Sequence of human Peroxisome Proliferator-activated Receptor alpha (PPARa), PPARA (gene 5465) (Q07869 whole entry, looked up, the tested form may be a part): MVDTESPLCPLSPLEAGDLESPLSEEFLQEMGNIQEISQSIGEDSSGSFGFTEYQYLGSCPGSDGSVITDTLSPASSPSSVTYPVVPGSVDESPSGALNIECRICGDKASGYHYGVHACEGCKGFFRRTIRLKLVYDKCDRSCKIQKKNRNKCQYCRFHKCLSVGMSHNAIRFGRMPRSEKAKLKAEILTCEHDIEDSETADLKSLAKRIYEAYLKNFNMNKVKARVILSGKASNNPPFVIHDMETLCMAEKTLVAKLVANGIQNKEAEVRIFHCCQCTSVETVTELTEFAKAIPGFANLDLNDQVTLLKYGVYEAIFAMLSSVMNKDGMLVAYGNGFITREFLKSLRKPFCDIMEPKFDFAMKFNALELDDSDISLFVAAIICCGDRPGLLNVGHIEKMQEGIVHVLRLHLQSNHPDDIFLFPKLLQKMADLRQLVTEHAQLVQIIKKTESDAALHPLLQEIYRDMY

For the compound `COC[C@H](C)N(C(=O)CCl)c1c(C)csc1C`, the outcome in assay [1], in assay [2], in [3], in [4], in [5] and in assay [6] was inactive. Also, the compound was classed as inactive in [7], in [8], in assay [9], in assay [10], in assay [11] and in [12]. Also, the outcome in [13], in [14] and in assay [15] was inactive.
Broadly, the AC50 is the concentration at which the activity in the assay is half-maximal. As for `CCOP(=S)(OCC)Oc1nc(Cl)c(Cl)cc1Cl`, the call in assay [1], in assay [2], in assay [3], in assay [4], in assay [5] and in assay [7] was inactive. In addition, the compound was classed as inactive in [8], in assay [10], in assay [11], in [17] and in assay [15]. For the same compound, the AC50 was 69.6 µM (active) in [6]; 33.4 µM (active) in assay [16]; 117 µM (active) in [9]; 33.5 µM (active) in [12]; 27.9 µM (active) in assay [14].
For `ClC1=C(Cl)[C@]2(Cl)[C@H]3[C@H]([C@H]4C=C[C@H]3C4)[C@@]1(Cl)C2(Cl)Cl`, the outcome in assay [1], in [2], in [3], in [4], in assay [5] and in assay [6] was inactive. Also, the compound was classed as inactive in assay [7], in [16], in assay [9], in assay [10] and in assay [15]. The AC50 in assay [11] was 2.35 µM (active); in assay [12] it was 3.97 µM (active); in assay [13] it was 3.97 µM (active); in assay [14], 20 µM (active).
With `CC(=O)C=C(C)C`, the compound was classed as inactive in assay [1], in [2], in assay [3], in [4], in assay [5] and in assay [6]. Also, the compound was classed as inactive in assay [7], in assay [8], in [9] and in assay [18].
Take `COP(=O)(OC)O/C(=C\Cl)c1cc(Cl)c(Cl)cc1Cl`: the result in assay [1], in [2], in [6], in assay [8] and in [17] was inactive. The AC50 was 115 µM (active) in assay [3]; 170 µM (active) in assay [4]; 66.2 µM (active) in assay [5]; 180 µM (active) in assay [7]; 25.8 µM (active) in assay [16]; 27.6 µM (active) in [9]. Also, the AC50 in assay [10] was 161 µM (active); in assay [18], 64.8 µM (active).
Consider `CCOC(=O)Nc1cccc(OC(=O)Nc2ccccc2)c1`, for which the compound was classed as inactive in assay [19], in [4], in [5], in assay [6], in [7] and in [8]. The outcome in [9], in [10] and in [17] was inactive. In addition, in assay [16], the AC50 was 17.2 µM (active).
